# Test results reported in the supplement of paper PMC10849652.
# Targets with a hit are over-represented here; the source holds about 8,800 in all. About 0.5% of all pairs of compound and target were hits. Values without a mark were called inactive.
# How the values were obtained:
# Assay in all cases: log2 fold change, soluble protein after heating vs DMSO (PISA); higher = thermal stabilisation; K562 lysate, 10 uM; active = over 0.2 and 3.5 SD of the protein, either way, in both replicates (recomputed)
# lapatinib = compound: CS(=O)(=O)CCNCc1ccc(-c2ccc3ncnc(Nc4ccc(OCc5cccc(F)c5)c(Cl)c4)c3c2)o1 [lapatinib]
# Method in brief: (§1)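 Pellets of K562 cells were dounce-homogenised in PBS pH 7.4 with 1 mM MgCl2, and the crude extract was held at 1 mg/mL protein for a 30 min treatment with 10 μM compound. Aliquots were heated for 3 min over 48°C-58°C and pooled before NP-40 was added to 0.5% at 4°C. The supernatant from 21,000xg for 90 min was quantified by TMTpro 16plex LC-MS/MS with channel sums equalised. Values are reported from duplicates as log-two fold change in thermal stability relative to solvent controls.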
# pictilisib = compound: CS(=O)(=O)N1CCN(Cc2cc3nc(-c4cccc5[nH]ncc45)nc(N4CCOCC4)c3s2)CC1 [pictilisib]
# Method in brief: as §1
# crizotinib = compound: C[C@@H](Oc1cc(-c2cnn(C3CCNCC3)c2)cnc1N)c1c(Cl)ccc(F)c1Cl [crizotinib]
# Method in brief: as §1
# [1] = compound: C[C@H](C1=CC=C(C=C1)C(=O)NC2=C3C=CNC3=NC=C2)N
# Method in brief: as §1
# duvelisib = compound: C[C@H](Nc1ncnc2nc[nH]c12)c1cc2cccc(Cl)c2c(=O)n1-c1ccccc1 [duvelisib]
# Method in brief: as §1
# gandotinib = compound: Cc1cc(Nc2cc(CN3CCOCC3)c3nc(C)c(Cc4ccc(Cl)cc4F)n3n2)n[nH]1 [gandotinib]
# Method in brief: as §1
# tozasertib = compound: Cc1cc(Nc2cc(N3CCN(C)CC3)nc(Sc3ccc(NC(=O)C4CC4)cc3)n2)n[nH]1 [tozasertib]
# Method in brief: as §1
# doramapimod = compound: Cc1ccc(-n2nc(C(C)(C)C)cc2NC(=O)Nc2ccc(OCCN3CCOCC3)c3ccccc23)cc1 [doramapimod]
# Method in brief: as §1
# bafetinib = compound: Cc1ccc(NC(=O)c2ccc(CN3CC[C@H](N(C)C)C3)c(C(F)(F)F)c2)cc1Nc1nccc(-c2cncnc2)n1 [bafetinib]
# Method in brief: as §1
# [2] = compound: Cc1cccc(CC(=O)N2CCc3c2ccc(-c2cn(C)c4ncnc(N)c24)c3F)n1
# Method in brief: as §1
# nilotinib = compound: Cc1cn(-c2cc(NC(=O)c3ccc(C)c(Nc4nccc(-c5cccnc5)n4)c3)cc(C(F)(F)F)c2)cn1 [nilotinib]
# Method in brief: as §1
# [3] = compound: Cc1nc(Nc2n[nH]c3c2CN(C(=O)N[C@H](CN(C)C)c2ccccc2)C3(C)C)c2sccc2n1
# Method in brief: as §1
# dasatinib = compound: Cc1nc(Nc2ncc(C(=O)Nc3c(C)cccc3Cl)s2)cc(N2CCN(CCO)CC2)n1 [dasatinib]
# Method in brief: as §1
# [4] = compound: Cc1ncc(-c2ccnc(Nc3ccc(S(C)(=O)=O)cc3)n2)n1C(C)C
# Method in brief: as §1
# [5] = compound: Cn1cc(-c2ccc3c(c2)CCN3C(=O)Cc2cccc(C(F)(F)F)c2)c2c(N)ncnc21
# Method in brief: as §1
# quisinostat = compound: Cn1cc(CNCC2CCN(c3ncc(C(=O)NO)cn3)CC2)c2ccccc21 [quisinostat]
# Method in brief: as §1
# tipifarnib = compound: Cn1cncc1[C@@](N)(c1ccc(Cl)cc1)c1ccc2c(c1)c(-c1cccc(Cl)c1)cc(=O)n2C [tipifarnib]
# Method in brief: as §1
# [6] = compound: NC(=O)Nc1cc(-c2cccc(F)c2)sc1C(=O)N[C@H]1CCCNC1
# Method in brief: as §1
# [7] = compound: NC(=O)c1cnc(N[C@@H]2CCCC[C@@H]2N)nc1Nc1cccc(-n2nccn2)c1
# Method in brief: as §1
# [8] = compound: NC1(c2ccc(-c3nc4ccn5c(=O)[nH]nc5c4cc3-c3ccccc3)cc2)CCC1
# Method in brief: as §1
# Chain of UniProt P21953 (P21953 whole entry, looked up): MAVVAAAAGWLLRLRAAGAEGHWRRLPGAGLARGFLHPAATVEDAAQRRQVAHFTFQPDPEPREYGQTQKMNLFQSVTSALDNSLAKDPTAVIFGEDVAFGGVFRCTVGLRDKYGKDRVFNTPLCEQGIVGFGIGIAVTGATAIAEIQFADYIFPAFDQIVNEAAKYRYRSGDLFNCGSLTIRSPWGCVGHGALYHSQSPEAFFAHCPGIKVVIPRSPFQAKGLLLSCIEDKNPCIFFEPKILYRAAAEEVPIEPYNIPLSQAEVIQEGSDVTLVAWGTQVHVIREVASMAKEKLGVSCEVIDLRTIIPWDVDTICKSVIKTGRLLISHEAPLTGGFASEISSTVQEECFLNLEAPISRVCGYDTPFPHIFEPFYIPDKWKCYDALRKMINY
# Chain of UniProt Q96A33 (Q96A33 whole entry, looked up): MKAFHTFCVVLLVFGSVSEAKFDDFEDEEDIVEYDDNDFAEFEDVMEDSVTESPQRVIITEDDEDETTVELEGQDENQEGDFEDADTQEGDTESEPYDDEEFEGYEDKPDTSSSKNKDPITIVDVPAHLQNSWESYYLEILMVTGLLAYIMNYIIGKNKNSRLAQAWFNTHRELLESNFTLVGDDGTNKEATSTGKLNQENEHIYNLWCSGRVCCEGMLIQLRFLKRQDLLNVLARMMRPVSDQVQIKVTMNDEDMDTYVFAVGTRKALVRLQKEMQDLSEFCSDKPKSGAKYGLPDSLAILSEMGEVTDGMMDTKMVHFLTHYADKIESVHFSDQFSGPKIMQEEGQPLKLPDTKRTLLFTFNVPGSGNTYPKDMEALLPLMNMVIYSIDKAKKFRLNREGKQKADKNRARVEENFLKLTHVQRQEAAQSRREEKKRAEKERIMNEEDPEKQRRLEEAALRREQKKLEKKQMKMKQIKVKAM
# Chain of UniProt Q9Y6K0 (Q9Y6K0 whole entry, looked up): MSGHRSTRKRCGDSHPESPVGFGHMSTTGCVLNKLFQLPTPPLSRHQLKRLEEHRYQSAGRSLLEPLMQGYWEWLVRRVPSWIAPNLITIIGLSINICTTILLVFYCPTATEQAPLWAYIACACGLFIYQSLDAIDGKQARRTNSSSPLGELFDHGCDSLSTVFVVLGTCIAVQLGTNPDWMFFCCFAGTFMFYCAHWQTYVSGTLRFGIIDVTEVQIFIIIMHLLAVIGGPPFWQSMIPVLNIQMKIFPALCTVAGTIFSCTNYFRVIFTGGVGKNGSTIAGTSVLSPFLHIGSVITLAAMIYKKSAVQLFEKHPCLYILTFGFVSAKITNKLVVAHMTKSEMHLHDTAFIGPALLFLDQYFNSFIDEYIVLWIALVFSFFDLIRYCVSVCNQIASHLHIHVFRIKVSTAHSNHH
# Chain of UniProt Q96LT7 (Q96LT7 whole entry, looked up): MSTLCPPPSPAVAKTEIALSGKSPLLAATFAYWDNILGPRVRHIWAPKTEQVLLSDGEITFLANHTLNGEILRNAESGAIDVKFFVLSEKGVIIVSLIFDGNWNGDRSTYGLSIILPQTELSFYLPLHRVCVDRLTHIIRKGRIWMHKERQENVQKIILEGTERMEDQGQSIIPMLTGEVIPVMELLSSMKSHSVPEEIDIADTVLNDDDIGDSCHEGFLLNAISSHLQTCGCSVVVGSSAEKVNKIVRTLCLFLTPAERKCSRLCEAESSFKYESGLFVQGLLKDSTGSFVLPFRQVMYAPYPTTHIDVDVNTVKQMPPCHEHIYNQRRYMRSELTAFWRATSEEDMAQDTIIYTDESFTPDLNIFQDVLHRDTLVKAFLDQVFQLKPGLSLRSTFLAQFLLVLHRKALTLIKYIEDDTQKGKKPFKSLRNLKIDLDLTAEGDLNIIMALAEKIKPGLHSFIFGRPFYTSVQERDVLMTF
# Chain of UniProt P50750 (P50750 whole entry, looked up): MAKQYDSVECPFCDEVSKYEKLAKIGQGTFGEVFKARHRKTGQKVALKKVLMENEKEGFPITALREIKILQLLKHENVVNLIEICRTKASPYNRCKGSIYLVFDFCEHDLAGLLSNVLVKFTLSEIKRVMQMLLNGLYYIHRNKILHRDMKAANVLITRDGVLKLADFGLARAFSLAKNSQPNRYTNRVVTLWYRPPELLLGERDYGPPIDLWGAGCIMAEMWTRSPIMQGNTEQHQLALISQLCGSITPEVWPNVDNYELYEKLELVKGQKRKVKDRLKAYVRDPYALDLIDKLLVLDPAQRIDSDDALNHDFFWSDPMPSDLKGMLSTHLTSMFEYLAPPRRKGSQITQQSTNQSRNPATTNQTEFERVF
# Chain of UniProt P06493 (P06493 whole entry, looked up): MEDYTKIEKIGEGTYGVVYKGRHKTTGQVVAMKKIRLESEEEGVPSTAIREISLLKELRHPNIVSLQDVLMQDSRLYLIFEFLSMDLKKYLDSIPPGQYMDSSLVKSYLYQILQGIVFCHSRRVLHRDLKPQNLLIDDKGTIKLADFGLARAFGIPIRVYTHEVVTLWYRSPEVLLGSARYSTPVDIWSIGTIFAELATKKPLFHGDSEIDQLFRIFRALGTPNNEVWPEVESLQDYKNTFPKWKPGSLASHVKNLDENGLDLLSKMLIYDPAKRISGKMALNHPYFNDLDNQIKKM
# Chain of UniProt Q8ND76 (Q8ND76 whole entry, looked up): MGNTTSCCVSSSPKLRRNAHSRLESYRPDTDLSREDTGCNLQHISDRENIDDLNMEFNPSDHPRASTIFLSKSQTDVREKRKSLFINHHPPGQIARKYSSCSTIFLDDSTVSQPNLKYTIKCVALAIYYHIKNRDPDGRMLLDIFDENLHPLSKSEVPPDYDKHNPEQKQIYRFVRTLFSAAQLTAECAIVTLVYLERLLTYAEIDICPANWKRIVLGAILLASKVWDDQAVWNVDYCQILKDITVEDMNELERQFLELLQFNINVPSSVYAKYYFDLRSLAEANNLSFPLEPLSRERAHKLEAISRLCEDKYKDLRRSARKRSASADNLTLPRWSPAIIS
# Chain of UniProt Q6P4E1 (Q6P4E1 whole entry, looked up): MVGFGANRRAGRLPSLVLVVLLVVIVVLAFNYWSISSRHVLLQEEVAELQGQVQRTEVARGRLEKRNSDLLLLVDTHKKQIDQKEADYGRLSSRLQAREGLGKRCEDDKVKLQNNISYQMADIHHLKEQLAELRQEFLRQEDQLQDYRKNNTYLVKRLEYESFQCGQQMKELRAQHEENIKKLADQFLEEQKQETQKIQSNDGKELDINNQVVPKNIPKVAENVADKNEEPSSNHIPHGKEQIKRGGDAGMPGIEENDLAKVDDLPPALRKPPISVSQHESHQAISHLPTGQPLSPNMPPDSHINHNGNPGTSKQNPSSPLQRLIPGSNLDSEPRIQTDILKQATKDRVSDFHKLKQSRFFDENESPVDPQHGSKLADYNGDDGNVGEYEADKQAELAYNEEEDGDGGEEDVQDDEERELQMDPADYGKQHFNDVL
# Chain of UniProt Q9BUK0 (Q9BUK0 whole entry, looked up): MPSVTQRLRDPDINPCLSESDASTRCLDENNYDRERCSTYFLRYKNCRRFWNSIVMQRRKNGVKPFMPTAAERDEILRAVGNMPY
# Chain of UniProt Q86YS7 (Q86YS7 whole entry, looked up): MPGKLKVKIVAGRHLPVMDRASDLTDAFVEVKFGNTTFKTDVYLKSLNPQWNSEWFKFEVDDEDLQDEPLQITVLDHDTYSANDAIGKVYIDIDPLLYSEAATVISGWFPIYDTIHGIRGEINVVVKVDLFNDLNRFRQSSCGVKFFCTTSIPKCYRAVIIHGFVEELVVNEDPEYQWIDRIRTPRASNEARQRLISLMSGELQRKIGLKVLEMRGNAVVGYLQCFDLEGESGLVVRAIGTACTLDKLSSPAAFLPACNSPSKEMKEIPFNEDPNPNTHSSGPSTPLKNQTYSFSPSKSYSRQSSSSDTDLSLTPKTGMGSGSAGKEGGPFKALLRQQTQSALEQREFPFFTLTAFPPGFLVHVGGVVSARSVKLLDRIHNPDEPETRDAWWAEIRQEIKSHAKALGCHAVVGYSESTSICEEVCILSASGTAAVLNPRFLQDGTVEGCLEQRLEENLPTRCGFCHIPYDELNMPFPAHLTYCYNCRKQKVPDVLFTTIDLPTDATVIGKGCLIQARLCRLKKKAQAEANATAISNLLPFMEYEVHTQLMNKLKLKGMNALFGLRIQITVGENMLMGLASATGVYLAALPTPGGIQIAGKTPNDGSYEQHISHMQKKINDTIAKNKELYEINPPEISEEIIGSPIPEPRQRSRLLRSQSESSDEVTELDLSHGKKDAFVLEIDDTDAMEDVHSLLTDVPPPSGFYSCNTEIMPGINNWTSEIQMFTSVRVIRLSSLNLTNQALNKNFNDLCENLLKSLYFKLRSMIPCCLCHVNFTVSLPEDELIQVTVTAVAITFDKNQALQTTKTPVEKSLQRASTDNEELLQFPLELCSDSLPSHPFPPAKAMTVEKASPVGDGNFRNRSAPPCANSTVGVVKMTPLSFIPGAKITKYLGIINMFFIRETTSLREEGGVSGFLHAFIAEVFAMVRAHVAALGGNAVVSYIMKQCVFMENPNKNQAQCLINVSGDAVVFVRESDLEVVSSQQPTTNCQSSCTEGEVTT
# Chain of UniProt O75794 (O75794 whole entry, looked up): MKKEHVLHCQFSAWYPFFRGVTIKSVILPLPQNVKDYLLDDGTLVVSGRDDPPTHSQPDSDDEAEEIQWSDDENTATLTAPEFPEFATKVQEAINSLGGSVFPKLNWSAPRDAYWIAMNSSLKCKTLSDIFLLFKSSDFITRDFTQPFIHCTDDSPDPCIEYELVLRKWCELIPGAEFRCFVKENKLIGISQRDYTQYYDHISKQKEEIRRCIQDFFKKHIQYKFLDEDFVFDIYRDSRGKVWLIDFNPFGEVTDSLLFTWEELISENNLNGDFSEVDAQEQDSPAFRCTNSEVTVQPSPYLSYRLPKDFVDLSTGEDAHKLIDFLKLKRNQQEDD
Target,log2 fold change (lapatinib),log2 fold change (pictilisib),log2 fold change (crizotinib),log2 fold change [1],log2 fold change (duvelisib),log2 fold change (gandotinib),log2 fold change (tozasertib),log2 fold change (doramapimod),log2 fold change (bafetinib),log2 fold change [2],log2 fold change (nilotinib),log2 fold change [3],log2 fold change (dasatinib),log2 fold change [4],log2 fold change [5],log2 fold change (quisinostat),log2 fold change (tipifarnib),log2 fold change [6],log2 fold change [7],log2 fold change [8]
C9orf72 (UniProt Q96LT7),0.061,-0.112,0.082,-0.075,-0.072,0.035,-0.196,0.03,-0.043,-0.009,0.017,-0.063,-0.025,0.073,0.001,-0.034,-0.065,-0.03,0.015,-0.014
CHD3 isoform 3 (UniProt Q12873),-0.022,-0.02,0.009,0.014,-0.022,-0.013,-0.002,0.028,-0.047,0.033,0.036,-0.004,-0.033,-0.047,0.032,0.005,0.014,0.029,-0.002,0.008
BCKDHB (UniProt P21953),0.005,-0.043,-0.055,0.083,0.026,0.015,0.09,0.064,-0.052,-0.017,0.068,0.007,0.062,0.084,0.039,0.031,-0.069,-0.005,0.007,-0.039
CDK5RAP3 isoform 4 (UniProt Q96JB5),-0.013,-0.028,-0.054,-0.231 (active),-0.002,0.173,0.019,0.017,-0.02,0.211,0.003,-0.016,-0.067,0.006,0.045,-0.03,-0.043,0.023,0.026,-0.007
ATP6V0A2 (UniProt Q9Y487),-0.07,-0.047,-0.016,-0.227 (active),0.026,0.108,0.004,0.023,-0.046,0.13,0.034,-0.008,-0.028,0.027,0.003,-0.065,-0.033,-0.011,0.001,-0.001
CHCHD7 isoform 4 (UniProt Q9BUK0),0.079,0.06,-0.052,-0.382 (active),-0.01,0.266,-0.077,0.026,-0.001,0.187,-0.147,0.031,-0.044,-0.147,0.041,-0.207,-0.117,0.055,-0.04,
ATAD3B (UniProt Q5T9A4),0.003,-0.035,-0.091,0.308 (active),0.007,-0.169,0.014,0.003,-0.074,-0.129,-0.017,0.019,0.01,-0.026,0.046,0.018,-0.004,0.051,-0.006,0.006
CDK1 (UniProt P06493),-0.012,-0.021,-0.041,-0.018,0.031,-0.224,0.001,0.019,-0.016,-0.022,-0.026,0.018,-0.027,0.067,-0.02,0.003,0.015,0.012,0.127,0.015
CEPT1 (UniProt Q9Y6K0),-0.121,-0.08,-0.122,-0.106,-0.019,-0.058,0.025,-0.07,-0.124,0.223 (active),-0.053,-0.015,-0.018,0.028,0.06,-0.021,-0.068,0.028,-0.008,-0.094
CDK9 isoform 2 (UniProt P50750),-0.103,0.034,0.067,0.066,-0.026,0.074,-0.108,-0.02,-0.125,-0.056,-0.035,0.255,0.003,0.403 (active),-0.007,-0.028,-0.016,0.009,0.078,-0.04
CASC4 (UniProt Q6P4E1),-0.038,0.069,0.019,-0.088,0.051,0.016,0.067,0.057,-0.045,0.02,-0.072,-0.006,0.037,0.053,0.029,0.021,-0.033,-0.024,0.035,-0.011
CDC123 (UniProt O75794),0.016,-0.011,-0.012,0.032,0.02,0.335 (active),-0.022,-0.032,-0.049,-0.048,0.026,-0.011,-0.006,-0.104,0.033,0.008,-0.008,0.022,-0.009,0.017
CCDC47 (UniProt Q96A33),-0.05,0.005,-0.016,-0.012,-0.03,-0.145,-0.009,-0.018,-0.031,0.049,-0.012,-0.009,-0.016,0.025,-0.009,0.006,-0.025,0.014,0.019,-0.023
C2CD5 isoform 3 (UniProt Q86YS7),-0.031,-0.029,-0.028,-0.26 (active),-0.009,0.125,-0.038,0.035,-0.056,0.28 (active),-0.036,0.074,-0.053,0.046,0.01,0.013,-0.053,0.024,0.01,-0.044
CCNY (UniProt Q8ND76),-0.061,-0.044,-0.035,-0.094,-0.057,0.081,0.056,0.033,-0.073,0.054,0.017,0.016,-0.021,0.05,0.065,-0.216,0.057,0.077,-0.022,0.025
ATP9B (UniProt O43861),-0.063,-0.269,0.032,-0.181,-0.005,-0.037,0.017,0.136,0.446 (active),0.242,0.05,0.164,-0.04,-0.069,-0.049,0.009,-0.08,-0.021,0.107,0.064
